Only some compounds are listed: those with a hit (about 4.6% of all), similar ones and a draw of the others.
tim23-1 inh: inhibits growth of tim23-1 mutant yeast. S. cerevisiae tim23-1 growth, BacTiter-Glo luminescence, 24 h. inhibition, % at 20 µM. hit rate 1.3% among 330,000. AID 463212;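 active = growth inhibition of the mutant yeast at or above 50%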;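 also: temperature-sensitive mutant grown at 25 °C; plate controls were DMSO-treated mutant yeast for no effect and medium wells lacking yeast for full effect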
tim10-1 inh: growth inhibitors of tim10-1 mutant yeast. hit rate 2.2% among 330,000. inhibition, % at 20 µM. S. cerevisiae tim10-1 ts strain growth, BacTiter-Glo, 24 h;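 active = inhibition of at least 40%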;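 also: mutant grown at 25 °C; 0% = DMSO wells with yeast and 100% = wells holding no yeast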
NALP3 yeast inh: blocks the NALP3 inflammasome reconstituted in yeast | Yeast reconstituted NLRP3/ASC/caspase-1, beta-gal luminescence, 24 h | inhibition, % at 10 µM | hit rate 0.39% among 330,000;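 active = inhibition of 50% or more; inactive = inhibition below 50%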;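 also: plate controls were induced DMSO wells for no effect and uninduced yeast grown without galactose for full effect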
PfHsp90 yeast 2: growth inhibition of yeast expressing Plasmodium Hsp90; inhibition, % at 9.4 µM; S. cerevisiae expressing PfHsp90, BacTiter-Glo ATP, 48 h; yeast lacking PDR1 and PDR3 efflux regulators; hit rate 0.32% among 310,000;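 active = every replicate shows inhibition above about 80%, whatever the replicate mean, limit read from the data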;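 also: 0% = DMSO neutral controls and 100% = 20 µM radicicol positive controls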
TIM10 inh: growth inhibitors of TIM10 yeast strain | S. cerevisiae TIM10 strain growth, BacTiter-Glo luminescence, 24 h | inhibition, % at 10 µM | hit rate 1.4% among 330,000;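 active = inhibition of 40% or more at the single tested concentration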;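 also: wild-type TIM10 isogenic control strain grown at permissive 25 °C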
SKKanGAS inh: SKKanGAS growth inhibition; S. pyogenes SKKanGAS, kanamycin growth, BacTiter-Glo, 6 h; inhibition, % at 7.5 µM; hit rate 1.3% among 300,000;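 active = mean replicate score, as percent of positive control median, at least 50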;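 also: strain carries kanamycin resistance gene driven by streptokinase promoter and grows in 40 µg/ml kanamycin; loss of luminescence reflects streptokinase promoter inhibition or plain growth inhibition; 0% = median of DMSO wells and 100% = positive control at its reference dose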
tim10-1 conf: confirmation of tim10-1 mutant yeast growth inhibitors | shares compounds with tim10-1 inh | S. cerevisiae tim10-1 ts strain growth, BacTiter-Glo, 24 h | inhibition, % at 20 µM | hit rate 56% among 7,400;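 active = inhibition of yeast growth at or above a set limit in either of two repeat tests at 20 µM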;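 also: tim10-1 mutant grown at permissive 25 °C to find synthetic lethal compounds; 0% = DMSO yeast wells and 100% = medium wells without yeast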
* = called active by the depositor; ? = inconclusive; · = no result shown.

SMILES	tim23-1 inh	tim10-1 inh	NALP3 yeast inh	PfHsp90 yeast 2	TIM10 inh	SKKanGAS inh	tim10-1 conf
CCC(c1nnnn1C1CCCCC1)N1CCN(C(=O)c2ccco2)CC1 (stereo not drawn)	9.5	26.0	6.2	12.2	2.6	1.2	·
C#CCNC(=O)C1=C[C@H](C(C)(C)C)C[C@H](OCCCCO)O1	-2.4	10.0	19.2	-5.8	8.0	2.4	·
Cc1cc(C)c(/C=C(\C#N)C(N)=S)c(C)c1	45.5	40.7*	12.1	-72.3	27.3	-7.6	23.4
COc1ccccc1NC(=S)N(Cc1ccccc1)Cc1ccccn1	35.4	16.6	-0.6	-2.6	31.3	-3.7	·
N#CC1=C(SCC(=O)c2ccc(Cl)cc2)NC2=C(C(=O)CCC2)C1c1ccco1 (stereo not drawn)	25.4	46.0*	8.3	-2.4	30.6	16.1	22.7
CCOc1ccccc1N/C(=C(/C(Cl)=C(Cl)Cl)[N+](=O)[O-])n1cncn1	19.3	14.8	4.5	2.8	17.4	·	·
O=C(Nc1ccc(-c2nc3ccc(NC(=O)c4cccs4)cc3[nH]2)cc1)c1cccs1	-18.2	-32.4	-1.1	-16.6	-25.6	0.0	·
CC1(C)CC(=O)c2c(nn(-c3ccccc3)c2-c2ccncc2)C1	28.5	45.6*	5.9	·	2.3	2.0	35.7*
CN(C)C(=O)C(=O)c1cccn1-c1cccc(Cl)c1C#N	7.3	7.8	20.9	-11.9	1.1	-2.2	·
CC(C)(O)C#Cc1ccc(C(=O)N2CCN(c3ccc(Cl)cc3)CC2)cc1	34.8	49.3*	7.6	-17.9	27.0	2.7	40.2*
O=C(O)CCN1C(=O)/C(=C\c2ccncc2)SC1=S	8.2	6.3	13.8	30.1	8.5	-2.3	·
Cc1cccc(C(C)Nc2ccc([N+](=O)[O-])cn2)c1 (stereo not drawn)	30.2	31.0	1.2	·	27.8	0.2	·
COc1ccccc1N1CCN(C2CC(=O)N(c3cccc(Br)c3)C2=O)CC1 (stereo not drawn)	26.8	48.7*	18.1	-18.1	10.6	1.7	36.5*
O=C(Oc1c(-c2ccccc2)c(=O)n2c3c(cccc13)CC2)c1ccc(Cl)cc1	47.6	33.2	0.9	16.1	25.3	17.5	·
COc1ccc(C(=O)NCc2nnc(SCC(=O)c3ccc(F)cc3)n2C)cc1OC	0.3	-5.5	14.0	-1.7	11.3	-6.0	·
O=C(Nc1ccccc1)Nc1ccc(Br)c(Cl)c1	-10.9	-7.9	37.2	-14.3	-4.2	3.7	·
CCN(CC)S(=O)(=O)c1cc(OC)ccc1N=Nc1ccc(O)c2ncccc12	38.9	43.6*	29.8	?	23.3	67.8*	42.2*
Cc1[nH]n(-c2ccc(C(=O)O)cc2)c(=O)c1CCO	·	·	·	-35.5	·	·	·
CC(C)Cn1c(-c2ccc(C#N)cc2)nc2c1c(=O)[nH]c(=O)n2CC(C)C	5.0	12.5	-2.5	1.5	12.8	-5.5	·
COCCCn1c(SCC(=O)N2CC(=O)Nc3ccccc32)nnc1-c1ccoc1C	3.4	4.9	1.3	-20.6	4.1	2.6	·
Cc1nc2sccn2c(=O)c1S(=O)(=O)N1CCN(c2cccc(C(F)(F)F)c2)CC1	38.1	41.8*	-7.2	-29.0	29.4	0.1	27.1
Cc1ccccc1OCC(=O)N/N=C/c1cc2ccccc2nc1Cl	11.7	24.4	23.5	-15.4	35.7	15.5	·
O=C(COC(=O)C1(c2ccc(Cl)cc2)CCCC1)Nc1ncc(C(F)(F)F)cc1Cl	23.9	41.9*	-4.9	-19.6	10.4	9.2	9.5
CCCCCCCCOC(=O)c1ccc(N)cc1	6.9	45.3*	26.1	-9.1	7.8	8.3	24.4
CCC1CCCCN1c1nc(-c2ccncc2)nc2ccccc12 (stereo not drawn)	43.5	49.8*	0.9	5.6	26.5	-9.7	38.4*
SMILES	tim23-1 inh	tim10-1 inh	NALP3 yeast inh	PfHsp90 yeast 2	TIM10 inh	SKKanGAS inh	tim10-1 conf
Cc1ccnc2c1ccc1cccnc12	37.9	42.1*	27.9	19.6	-14.9	·	16.8
O=[N+]([O-])c1ccccc1S(=O)(=O)N1CCN(c2ccc(F)cc2)CC1	21.9	-5.8	12.7	5.2	9.8	-0.4	·
O=C(Nc1ncc2c(n1)-c1ccccc1CC2)c1ccc(Cl)cc1	45.5	46.8*	29.8	·	25.3	-3.4	37.3*
CCc1nc(N2CCCCC2)c2oc3ccccc3c2n1	49.5	40.5*	7.8	-6.7	13.0	8.4	7.7
COc1cccc(C(C(=O)NC2CCCC2)N(CC2CCCO2)C(=O)Cc2cccs2)c1 (stereo not drawn)	12.5	45.2*	5.7	10.3	14.1	-5.5	21.0
Cc1c(Cl)cccc1NC(=S)NCc1ccc(Cl)cc1	-10.5	24.5	15.2	22.1	-10.4	34.0	·
CC(Oc1ccc(Cl)cc1Cl)C(=O)Nc1ccc(N2CCN(C)CC2)cc1 (stereo not drawn)	17.6	12.4	22.7	·	8.6	-2.9	·
CCc1cccc(C)c1NC(=S)NCCc1c(C)[nH]c2ccc(C)cc12	33.4	41.2*	14.7	-25.5	14.8	10.0	25.6
CCn1cc(C(=O)O)c(=O)c2cnc(N3CCN(C(=S)Nc4ccccc4)CC3)nc21	5.7	-6.5	22.7	-2.3	5.7	-2.0	·
NC(=O)C1CC(=O)N(c2ccc(OCc3c(Cl)cccc3Cl)cc2)C1 (stereo not drawn)	21.7	18.0	-14.7	40.3	-2.0	-10.8	·
CCN(CC(=O)NC(=O)NC1CCCC1)Cc1ccccc1	-5.3	8.9	11.4	16.5	-4.8	-9.6	·
Cc1cc(C)n(C(=O)c2ccc([N+](=O)[O-])cc2[N+](=O)[O-])n1	49.3	40.5*	2.6	-21.5	12.4	12.8	30.1
COc1ccc(CN(C)S(=O)(=O)c2ccc3c(c2)OCCO3)cc1	36.0	47.5*	32.7	10.8	17.0	50.9*	20.5
COc1ccc(S(=O)(=O)N2CCN(C(=O)C3CC(=O)N(c4ccccc4F)C3)CC2)cc1OC (stereo not drawn)	·	·	·	2.7	·	·	·
CC(=O)NC(=S)NNC(=O)CCc1ccccc1	20.4	4.4	10.1	-8.1	24.4	3.2	·
CN(C)c1ccccc1C(=O)N1CCCC(C(=O)c2ccc3ccccc3c2)C1 (stereo not drawn)	19.4	30.7	10.8	·	18.4	-2.9	·
CC1=CC(C)(C)NC(=S)N1c1ccc2ccccc2c1	34.2	13.2	26.5	13.4	29.9	-2.5	·
O=C1/C(=C/c2ccc(F)cc2)CCC1C1CCCC1 (stereo not drawn)	23.2	23.1	11.9	18.0	16.5	0.8	·
Cc1nn(-c2ccc(C(=O)N3CCN(S(=O)(=O)c4ccccc4C(F)(F)F)CC3)cc2)c(C)c1Cl	14.2	11.2	23.7	-1.2	20.2	·	·
Fc1ccc(NC(=S)Nc2nccs2)cc1	33.8	14.3	43.0	-45.1	3.2	17.8	·
CN1/C(=C\C(=O)Nc2ccc(Br)cc2)C(C)(C)c2ccccc21	48.8	45.5*	18.7	9.0	39.2	70.7*	53.6*
